Source: the supplement of paper PMC10338343
± gives the standard deviation.

Assays:
[1] = test system: MILI (PIWIL2) piRISC loaded with piRNA #1 (26 nt); assay: pre-steady-state target cleavage rate (min^-1); guide: piRNA #1 5'p-UGAGGUAGUAGGUUGUAUAGUAUCCA; higher = faster piRNA-guided slicing of the target; details: auxiliary factor: 500 nM mouse GTSF1;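 also: 1 nM active piRISC with 0.1 nM target library at 33 °C single turnover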
Summary of the method: (§1)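 The pre-steady-state cleavage rate was derived from a burst-and-steady-state fit of Cleave-'n-Seq data. For these assays, 1 nM active affinity-purified piRISC loaded with a single synthetic guide was mixed with […] a transcribed, DNA-blocked target RNA library in HEPES–potassium acetate buffer at 33 °C, with or without 500 nM GTSF1 partner protein, for 0–8 or 0–960 min. Sequencing counts of uncleaved targets were normalised to depth and to weakly complementary targets, and k3 was capped at 0.0001 min^-1 after three trials were pooled.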

[2] = test system: EfPiwi piRISC loaded with piRNA #1 (26 nt); assay: pre-steady-state target cleavage rate (min^-1); auxiliary factor: 500 nM Ephydatia muelleri Gtsf1; guide: piRNA #1 5'p-UGAGGUAGUAGGUUGUAUAGUAUCCA; MIWI and MILI are mouse PIWI proteins and EfPiwi is from a freshwater sponge; tags in brackets are library labels; higher = faster piRNA-guided slicing of the target
Summary of the method: as §1

Sequence	pre-steady-state target cleavage rate [1]	pre-steady-state target cleavage rate [2]
GGAGACGAAACUAUACAAGCUACUACCUCA	0.242 ± 0.02	0.00338 ± 0.0017
GGAGACCAUACUAUACAACCUACUUGCUCA	0.13 ± 0.032	0.00354 ± 0.002
GGAGAGGAUACUAAACAACCUAGUACCUCA	0.00823 ± 0.004	0.00257 ± 0.002
GGAGACUAUACUAUACAACCUACUACCUCA	0.171 ± 0.014	0.0352 ± 0.014
GGAGACGAUACUAUUCAACCUACUAGCUCA	0.0651 ± 0.01	0.0042 ± 0.002
GGAGACCGUACUAUACAACCUACUACCUCA	0.157 ± 0.021	0.156 ± 0.049
GGAGACGAUAUUAUACAACCUACUACCUCA	0.214 ± 0.013	0.00616 ± 0.0034
GGAGACGAUGACUAUACAACCUACUACCUCA	0.151 ± 0.02	0.11 ± 0.039
GGAGAGGUUACUAUACAUCCUACUACCUCA	0.191 ± 0.016	0.00567 ± 0.0029
GGAGAGGAAACUAUACAUCCUACUACCUCA	0.302 ± 0.029	0.00711 ± 0.0026
GGAGAGGAUACUAUACAACCUUCAACCUCA	0.00483 ± 0.0021	0.00352 ± 0.0022
GGAGUGGAUACUAUUCAACCUUCUACCUCA	0.00907 ± 0.0019	0.00433 ± 0.0025
GGAGUGGAUACUCUACAACCUACUACCUCA	0.194 ± 0.011	0.00588 ± 0.0041
GGAGACGAUACUACACAACCUACUACCUCA	0.203 ± 0.019	0.00692 ± 0.0032
GGAGAGGAUACUAUACAACCCUACUACCUCA	0.0028 ± 0.0028	0.00598 ± 0.0032
GGAGACCUUACAUUACAACCUACUACCUCA	0.0294 ± 0.0055	0.00334 ± 0.0033
GGAGAGGAUACUAUACAACCUACUACCACA	0.171 ± 0.017	0.00641 ± 0.0021
GGAGAGCAUACUAUACAACCUAGUACCUCA	0.0618 ± 0.013	0.00276 ± 0.0014
GGAGACGAUACUAUACAACCUACUAACCUCA	0.194 ± 0.02	0.0059 ± 0.0019
GGAGACGAUACUAUACAGCCUACUACCUCA	0.16 ± 0.015	0.0104 ± 0.0039

Sequence	pre-steady-state target cleavage rate [1]	pre-steady-state target cleavage rate [2]
GGAGACGAUACUAUACAACCUACUCCCUCA	0.106 ± 0.017	0.00312 ± 0.00092
GGAGACGAUAGUAUACAACCUACUACCUCA	0.147 ± 0.011	0.00758 ± 0.0036
GGAGACCUUACCUAUACAACCUACUACCUCA	0.0629 ± 0.016	0.0117 ± 0.0057
GGAGAGGAUACUAUACUACCAACUACCUCA	0.00796 ± 0.0017	0.00357 ± 0.0021
GGAGACGAUACUUUACAACCUACUACCUCA	0.189 ± 0.013	0.00691 ± 0.0033
GGAGAGCAUACUAUACAACGUACUACCUCA	0.0213 ± 0.003	0.00394 ± 0.0014
GGAGUGGUUACUAUACAACCUACUACGUCA	0.0604 ± 0.011	0.00307 ± 0.0016
GGAGAGCAUAGUAUACAACCUACUACCUCA	0.0921 ± 0.0087	0.0077 ± 0.0045
GGAGACCUAUGUUAUACAACCUACUACCUCA	0.104 ± 0.01	0.0122 ± 0.0063
GGAGUGCAUACAAUACAACCUACUACCUCA	0.186 ± 0.013	0.0102 ± 0.0044
GGAGUGGAUACUAAACAACCUACUACGUCA	0.0421 ± 0.0062	0.00252 ± 0.0015
GGAGACCAAACUAUACAACCUACUACCUCA	0.131 ± 0.036	0.0177 ± 0.0063
GGAGACCUUACUAUACAACAUACUACCUCA	0.0732 ± 0.0077	0.00974 ± 0.0063
GGAGUGGAUACUAUACUACCAACUACCUCA	0.00975 ± 0.0022	0.00428 ± 0.002
GGAGUGGAAACUAUACAACCUAGUACCUCA	0.055 ± 0.021	0.00276 ± 0.0018
GGAGUGAUACUAUACAACCUACUACCUCA	0.174 ± 0.011	0.186 ± 0.069
GGAGACCUAACUAUACAACCUACUACCUCC [g2:g21:cont:t1C]	0.175 ± 0.03	0.00701 ± 0.0033
GGAGUGGAUACUAUUCAACCUACUAGCUCA	0.0538 ± 0.0095	0.0025 ± 0.0021
GGAGACGUAUCUAUACAACCUACUACCUCA	0.156 ± 0.015	0.00913 ± 0.0041
GGAGACCUUACUAUACAACGUACUACCUCA	0.0177 ± 0.0026	0.00318 ± 0.0019

Sequence	pre-steady-state target cleavage rate [1]	pre-steady-state target cleavage rate [2]
GGAGUGGAUACUAUAAAACCUACUACCUCA	0.161 ± 0.0081	0.00522 ± 0.0025
GGAGACCUUACUAUAACAACCUACUACCUCA	0.134 ± 0.013	0.00893 ± 0.0047
GGAGAGGAUACUAUACAACCUACUACACUCA	0.136 ± 0.019	0.00522 ± 0.0018
GGAGUGGAUACUAUUCAACCAACUACCUCA	0.0045 ± 0.002	0.00404 ± 0.0021
GGAGACGAUACUAUACAACACUACUACCUCA	0.00963 ± 0.0034	0.00912 ± 0.0032
GGAGAGGAUACUAUACAACGUUCUACCUCA	0.00213 ± 0.0019	0.00409 ± 0.0022
GGAGACCAUACUAUACAUCCAACUACCUCA	0.00924 ± 0.0032	0.00245 ± 0.0022
GGAGUCGAUACUAUACAACCUACUAGCUCA	0.0244 ± 0.0057	0.00304 ± 0.0019
GGAGUGGAUACUAUACAACCUGCUACCUCA	0.0658 ± 0.0067	0.0792 ± 0.029
GGAGACCUAAAUAUACAACCUACUACCUCA	0.0318 ± 0.0077	0.0102 ± 0.0046
GGAGACGAUACUAUACAACCUACUACCUCCA	0.214 ± 0.014	0.02 ± 0.0073
GGAGAGAAUACUAUACAACCUACUACCUCA	0.177 ± 0.01	0.0106 ± 0.0053
GGAGAGGAUACUAUACUACCUACUACCUGA	0.0973 ± 0.013	0.00353 ± 0.002
GGAGACCAUACUAUACAUCCUACUACCUGA	0.23 ± 0.034	0.00312 ± 0.0018
GGAGUCGAUACUAUACAACCUACUACCUGA	0.0703 ± 0.011	0.00547 ± 0.0021
GGAGACGAUACUAUACAACCUACAACCACA	0.0888 ± 0.035	0.00436 ± 0.0022
GGAGACGAUACUAAACAACCAACUACCUCA	0.00769 ± 0.0028	0.0024 ± 0.0017
GGAGACCAUACUAUACAACGUACUACCUGA	0.011 ± 0.0036	0.00457 ± 0.0027
GGAGACCUUACUAUACAACCUUCUACCUCA	0.00711 ± 0.0021	0.00767 ± 0.0037
GGAGUGGAUACUAUACAACCUACUAGCCUCA	0.115 ± 0.019	0.00369 ± 0.0017
